Shown are actives, neighbours in structure and some others; about 4.6% of the full set was active somewhere.
SKKanGAS inh: SKKanGAS growth inhibition; S. pyogenes SKKanGAS, kanamycin growth, BacTiter-Glo, 6 h; inhibition, % at 7.5 µM; actives 1.3% (n = 300,000);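 active means mean replicate score, as percent of positive control median, at least 50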;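 further: strain carries kanamycin resistance gene driven by streptokinase promoter and grows in 40 µg/ml kanamycin; loss of luminescence reflects streptokinase promoter inhibition or plain growth inhibition; 0% = median of DMSO wells and 100% = positive control at its reference dose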
V-ATPase pHluor: alters yeast V-ATPase proton transport | response, % at 10 µM | actives 0.37% (n = 350,000) | S. cerevisiae, pHLuorin cytosolic pH fluorescence; in the data active means response mostly above about 7.3%, no sharp cut-off; inactive means mostly below about 5.4%; further: actives read high
TIM10 inh: inhibits growth of TIM10 yeast strain. S. cerevisiae TIM10 strain growth, BacTiter-Glo luminescence, 24 h. actives 1.4% (n = 330,000). AID 463195. inhibition, % at 10 µM;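 active means inhibition of 40% or more at the single tested concentration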;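 further: wild-type TIM10 isogenic control strain grown at permissive 25 °C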
tim10-1 inh: inhibits growth of tim10-1 mutant yeast. actives 2.2% (n = 330,000). S. cerevisiae tim10-1 ts strain growth, BacTiter-Glo, 24 h. inhibition, % at 20 µM. AID 463190;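 active means inhibition of at least 40%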;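 further: mutant grown at 25 °C; 0% = DMSO wells with yeast and 100% = wells holding no yeast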
PfHsp90 set2: reduces growth (ATP signal) of yeast expressing P. falciparum Hsp90 | AID 504621 | actives 0.32% (n = 310,000) | inhibition, % at 9.4 µM | S. cerevisiae expressing PfHsp90, BacTiter-Glo ATP, 48 h; yeast lacking PDR1 and PDR3 efflux regulators;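 active means every replicate shows inhibition above about 80%, whatever the replicate mean, limit read from the data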;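 further: 0% = DMSO neutral controls and 100% = 20 µM radicicol positive controls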
tim23-1 inh: inhibits growth of tim23-1 mutant yeast; S. cerevisiae tim23-1 growth, BacTiter-Glo luminescence, 24 h; inhibition, % at 20 µM; actives 1.3% (n = 330,000);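 active means growth inhibition of the mutant yeast at or above 50%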;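 further: temperature-sensitive mutant grown at 25 °C; plate controls were DMSO-treated mutant yeast for no effect and medium wells lacking yeast for full effect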
tim23-1 conf: tim23-1 yeast growth inhibition, confirmed; actives 83% (n = 4,400); S. cerevisiae tim23-1 growth, BacTiter-Glo luminescence, 24 h; inhibition, % at 20 µM; shares compounds with tim23-1 inh;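 active means inhibition above about 39% in either of two replicate wells at 20 µM, limit read from the data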;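 further: temperature-sensitive tim23-1 mutant grown at 25 °C; 0% = DMSO wells with yeast and 100% = medium wells without yeast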
The depositor's hits bear a star; · = not tested or not shown.

SMILES	SKKanGAS inh	V-ATPase pHluor	TIM10 inh	tim10-1 inh	PfHsp90 set2	tim23-1 inh	tim23-1 conf
O=C(Nc1nccs1)c1ccc(Cl)s1	5	-2	30	25	13	70*	57*
COc1ccc(-c2noc(CNC(=O)c3ccc4c(c3)OCO4)n2)cc1	0	0	3	-38	-16	53*	38
Cc1cccc(Cn2c(O)c(N=NC(=S)Nc3ccccc3F)c3ccccc32)c1	38	3	6	24	-15	0	·
O=C(CCNc1cccc(F)c1)c1cccc([N+](=O)[O-])c1	-2	-1	-1	35	-20	19	·
O=c1c2ccccc2oc2c1ccc1ccccc12	·	2	28	-13	-40	55*	21
O=[N+]([O-])c1nn(-c2ccc3c(c2)OCCO3)n(O)c1=NCCCO	26	-1	8	16	-21	4	·
COc1ccccc1[C@H]1C(c2ccccc2)=NN(c2ccccc2)[C@@H]1CO	·	-4	11	21	-6	50*	39*
CN(C)c1ccc(/C=N/N=C(N)N)cc1[N+](=O)[O-]	2	1	-5	2	-16	-5	·
O=c1c2ccccc2nc(-c2ccc([N+](=O)[O-])cc2)n1O	2	3	30	37	8	52*	47*
COc1cccc(CN2CC(C(=O)NCCc3cn4cccnc4n3)CCC2=O)c1 (stereo not drawn)	·	1	·	·	·	·	·
CCN(Cc1ccccc1)C(c1ccc(Cl)cc1)c1nnnn1C(C)(C)C (stereo not drawn)	18	13	25	19	-5	31	·
Cc1ccc2c(c1)COc1c3ccc(C(=O)N4CCCCC4)cc3nn1-2	2	3	21	23	-10	27	·
CC(=O)N1c2ccc(S(=O)(=O)N3CCCCC3)cc2CC1C(=O)NCc1ccccc1C (stereo not drawn)	-11	4	5	3	19	-1	·
O=C(CCNC(=O)N1CC(=O)Nc2ccccc21)NCc1ccc(Cl)cc1	·	0	·	·	·	·	·
CN(Cc1ccco1)c1ncnc2ccc(-c3ccc4c(c3)OCO4)cc12	·	-4	7	22	-10	51*	42*
Nn1c(SCc2cccc(Br)c2)nnc1-c1cccnc1	-19	0	-4	-9	-37	-2	·
O=C(CSc1nncn1-c1cccnc1)Nc1cccc(C(F)(F)F)c1	-2	-1	-1	-5	9	6	·
O=C(O)c1cccc(-c2ccc(/C=N/n3cnc4sc5c(c4c3=O)CCCC5)o2)c1	8	·	0	29	·	52*	22
CC1=NN(c2ccccc2)C(=O)/C1=C/c1ccc[nH]1	-11	1	22	20	-21	21	·
O=C(NC(=S)NCCc1ccccc1)c1cccc(Cl)c1	0	0	32	33	-1	52*	46*
Cc1ccc2c(c1)C(=O)C(=O)N2c1ccc(Cl)cc1	·	-7	24	13	5	66*	75*
Cc1nc(NCCc2ccccc2)c2oc3ccccc3c2n1	3	0	24	30	49	61*	41*
CC(C)CCSc1nc(N2CCOCC2)c2c(c1C#N)CC(C)(C)OC2	0	-2	0	8	-16	60*	20
N#Cc1ccccc1COc1cccc2c1CCCC2O (stereo not drawn)	8	-1	13	21	-1	37	·
O=C(O/N=C(\c1ccccc1)c1ccncc1)c1ccccc1Cl	-1	-1	26	11	10	52*	53*
Cc1cccc(C)c1NS(=O)(=O)c1c(C(=O)N2CCCCC2)c(C)n(C)c1C	14	0	18	1	-11	11	·
CCS(=O)(=O)NCc1ccc2[nH]c3c(c2c1)CCCC3	23	·	-3	23	·	7	·
CC(C)NC(=S)N/N=C/c1c[nH]c2ccccc12	-11	3	32	36	-38	56*	40*
NC(=S)NNc1cccc2cccnc12	7	-1	17	20	-2	58*	19

Bioassay records deposited in PubChem by several laboratories.
